# Reference: ChEMBL document CHEMBL2218924, “A broad activity screen in support of a chemogenomic map for kinase signalling research and drug discovery” (Biochem J, 2013)
# What was measured:
# [1] = target: Tyrosine-protein kinase SYK (Homo sapiens) (UniProt P43405); details: at 10 µM
# [2] = target: T1, Mitogen-activated protein kinase kinase kinase 7 (Homo sapiens) (UniProt O43318); details: at 1 µM
# T1 sequence (whole entry): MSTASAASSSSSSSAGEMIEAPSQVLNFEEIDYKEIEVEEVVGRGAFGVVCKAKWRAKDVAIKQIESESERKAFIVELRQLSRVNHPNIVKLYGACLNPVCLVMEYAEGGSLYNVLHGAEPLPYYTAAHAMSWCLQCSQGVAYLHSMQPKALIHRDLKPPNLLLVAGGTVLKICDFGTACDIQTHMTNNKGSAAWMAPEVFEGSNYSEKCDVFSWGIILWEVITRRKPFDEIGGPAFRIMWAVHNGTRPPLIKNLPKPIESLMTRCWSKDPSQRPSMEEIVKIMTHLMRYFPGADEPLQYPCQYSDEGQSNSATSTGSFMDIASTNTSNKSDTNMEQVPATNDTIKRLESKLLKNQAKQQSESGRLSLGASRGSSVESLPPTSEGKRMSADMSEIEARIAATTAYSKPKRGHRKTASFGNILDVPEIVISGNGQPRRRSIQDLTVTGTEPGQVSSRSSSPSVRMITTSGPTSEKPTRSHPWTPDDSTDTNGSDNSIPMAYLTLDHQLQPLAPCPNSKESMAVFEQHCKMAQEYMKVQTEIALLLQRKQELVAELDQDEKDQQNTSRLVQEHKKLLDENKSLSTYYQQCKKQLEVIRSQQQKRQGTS
# [3] = target: T1, Mitogen-activated protein kinase kinase kinase 7 (Homo sapiens); details: at 10 µM
# [4] = target: T2, Serine/threonine-protein kinase TAO1 (Homo sapiens) (UniProt Q7L7X3); details: at 1 µM
# T2 sequence (whole entry): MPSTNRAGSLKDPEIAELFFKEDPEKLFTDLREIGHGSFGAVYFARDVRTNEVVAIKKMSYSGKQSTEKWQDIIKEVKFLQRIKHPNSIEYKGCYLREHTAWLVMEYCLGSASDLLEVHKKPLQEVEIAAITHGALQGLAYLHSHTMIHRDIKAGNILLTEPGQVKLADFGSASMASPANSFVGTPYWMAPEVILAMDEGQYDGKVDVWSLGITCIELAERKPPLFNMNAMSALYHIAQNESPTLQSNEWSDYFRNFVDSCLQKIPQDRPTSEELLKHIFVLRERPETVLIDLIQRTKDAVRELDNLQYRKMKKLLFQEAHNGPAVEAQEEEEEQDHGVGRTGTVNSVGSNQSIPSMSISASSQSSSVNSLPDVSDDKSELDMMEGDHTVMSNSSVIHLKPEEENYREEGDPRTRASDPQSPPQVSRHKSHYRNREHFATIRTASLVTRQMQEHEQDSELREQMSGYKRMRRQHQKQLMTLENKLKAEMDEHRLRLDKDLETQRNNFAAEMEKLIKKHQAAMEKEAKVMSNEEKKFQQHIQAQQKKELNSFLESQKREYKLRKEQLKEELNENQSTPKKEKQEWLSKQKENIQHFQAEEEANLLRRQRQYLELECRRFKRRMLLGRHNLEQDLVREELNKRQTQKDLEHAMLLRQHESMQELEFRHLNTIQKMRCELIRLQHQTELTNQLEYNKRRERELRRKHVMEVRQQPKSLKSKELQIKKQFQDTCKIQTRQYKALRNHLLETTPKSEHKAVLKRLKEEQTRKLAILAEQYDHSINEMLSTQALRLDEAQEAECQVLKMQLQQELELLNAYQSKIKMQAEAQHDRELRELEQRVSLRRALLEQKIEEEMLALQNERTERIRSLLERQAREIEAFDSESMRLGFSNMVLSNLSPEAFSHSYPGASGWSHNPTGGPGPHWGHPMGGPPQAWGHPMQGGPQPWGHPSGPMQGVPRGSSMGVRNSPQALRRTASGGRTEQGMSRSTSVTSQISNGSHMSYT
# [5] = target: T2, Serine/threonine-protein kinase TAO1 (Homo sapiens); details: at 10 µM
# [6] = target: T3, Serine/threonine-protein kinase TAO2 (Homo sapiens) (UniProt Q9UL54); details: at 1 µM
# T3 sequence (whole entry): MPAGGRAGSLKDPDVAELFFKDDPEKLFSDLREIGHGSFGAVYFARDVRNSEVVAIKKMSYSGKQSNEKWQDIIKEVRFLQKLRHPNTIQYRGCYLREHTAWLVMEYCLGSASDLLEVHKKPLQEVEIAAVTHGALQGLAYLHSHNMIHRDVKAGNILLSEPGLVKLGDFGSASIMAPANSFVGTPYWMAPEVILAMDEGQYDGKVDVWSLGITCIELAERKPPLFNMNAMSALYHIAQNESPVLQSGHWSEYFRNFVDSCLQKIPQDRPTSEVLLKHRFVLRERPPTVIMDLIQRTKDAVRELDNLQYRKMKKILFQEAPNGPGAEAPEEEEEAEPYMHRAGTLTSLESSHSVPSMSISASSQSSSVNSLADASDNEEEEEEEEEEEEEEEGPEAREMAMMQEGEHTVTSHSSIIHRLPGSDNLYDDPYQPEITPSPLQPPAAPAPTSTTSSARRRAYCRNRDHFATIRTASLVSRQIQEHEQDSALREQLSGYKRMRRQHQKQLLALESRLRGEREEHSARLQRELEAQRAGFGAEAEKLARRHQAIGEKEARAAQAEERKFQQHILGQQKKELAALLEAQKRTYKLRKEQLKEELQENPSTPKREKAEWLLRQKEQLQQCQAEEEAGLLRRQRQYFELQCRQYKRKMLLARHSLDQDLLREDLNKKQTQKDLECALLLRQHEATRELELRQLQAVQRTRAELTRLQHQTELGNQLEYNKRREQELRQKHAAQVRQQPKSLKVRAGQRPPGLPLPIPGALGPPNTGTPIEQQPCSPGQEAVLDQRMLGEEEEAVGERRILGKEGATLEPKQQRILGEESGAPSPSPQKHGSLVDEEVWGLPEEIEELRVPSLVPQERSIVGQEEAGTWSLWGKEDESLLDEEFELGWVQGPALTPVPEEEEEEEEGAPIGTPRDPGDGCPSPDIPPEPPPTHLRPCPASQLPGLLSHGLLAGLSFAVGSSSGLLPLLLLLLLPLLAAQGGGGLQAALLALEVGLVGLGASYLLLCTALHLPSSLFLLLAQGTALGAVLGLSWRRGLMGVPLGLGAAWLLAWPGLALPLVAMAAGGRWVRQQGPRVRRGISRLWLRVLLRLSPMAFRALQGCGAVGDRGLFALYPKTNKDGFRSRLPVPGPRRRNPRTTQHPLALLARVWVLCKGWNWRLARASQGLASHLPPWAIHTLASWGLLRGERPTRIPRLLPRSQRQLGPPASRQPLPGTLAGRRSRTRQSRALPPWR
# [7] = target: T3, Serine/threonine-protein kinase TAO2 (Homo sapiens); details: at 10 µM
# [8] = target: T4, Serine/threonine-protein kinase TAO3 (Homo sapiens) (UniProt Q9H2K8); details: at 1 µM
# T4 sequence (whole entry): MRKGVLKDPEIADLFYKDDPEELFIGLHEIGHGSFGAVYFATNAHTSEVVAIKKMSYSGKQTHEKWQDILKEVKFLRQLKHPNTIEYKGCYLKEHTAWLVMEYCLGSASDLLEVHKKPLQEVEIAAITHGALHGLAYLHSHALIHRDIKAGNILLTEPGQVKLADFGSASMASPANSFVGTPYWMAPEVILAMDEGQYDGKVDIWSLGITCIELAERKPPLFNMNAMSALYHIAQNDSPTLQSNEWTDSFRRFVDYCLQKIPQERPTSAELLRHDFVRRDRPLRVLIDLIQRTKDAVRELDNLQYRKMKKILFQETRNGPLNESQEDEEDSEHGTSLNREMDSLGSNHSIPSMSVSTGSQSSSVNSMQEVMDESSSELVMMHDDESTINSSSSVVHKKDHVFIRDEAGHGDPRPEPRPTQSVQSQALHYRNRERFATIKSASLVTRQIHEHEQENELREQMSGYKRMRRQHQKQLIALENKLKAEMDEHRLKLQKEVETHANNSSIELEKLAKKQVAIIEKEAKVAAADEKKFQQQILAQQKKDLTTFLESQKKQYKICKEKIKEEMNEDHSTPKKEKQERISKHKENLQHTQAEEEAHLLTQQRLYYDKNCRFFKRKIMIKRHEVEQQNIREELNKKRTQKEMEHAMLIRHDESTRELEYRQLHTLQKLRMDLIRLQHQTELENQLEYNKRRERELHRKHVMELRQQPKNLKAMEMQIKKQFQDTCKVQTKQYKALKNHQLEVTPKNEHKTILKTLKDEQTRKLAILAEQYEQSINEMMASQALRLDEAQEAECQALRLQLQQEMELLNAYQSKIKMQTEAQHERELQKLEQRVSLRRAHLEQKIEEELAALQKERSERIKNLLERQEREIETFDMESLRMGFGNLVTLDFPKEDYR
structure (smiles),measurement,setting,value
O=C(c1cc2cc(O)ccc2[nH]1)c1cc2cc(O)ccc2[nH]1,residual activity,[1],46%
same,residual activity,[2],62%
same,residual activity,[3],23%
same,residual activity,[4],70%
same,residual activity,[5],28%
same,residual activity,[6],80%
same,residual activity,[7],32%
same,residual activity,[8],66%
